Molecular target: Histone H2B type 1-L (UniProt Q99880)
Assay: cross-link between two proteins; cross-linking mass spectrometry

Substance	listed as a hit
Large ribosomal subunit protein eL6, Q02878	yes
Large ribosomal subunit protein uL18, P46777	yes
Small ribosomal subunit protein eS8, P62241	yes
